Only some compounds are listed: those with a hit (about 6.8% of all), similar ones and a draw of the others.
KB-3-1 cytotox: KB-3-1 parental cell cytotoxicity; KB-3-1 viability, CellTiter-Glo ATP luminescence, 72 h; Potency, µM (doses to about 46.1 µM), most hits filed as cytotoxic; actives 1.4% (n = 400,000); further: on the % scale 0 is the no-effect control and ±100 the full control effect; nearly all actives have a fitted effect of over 60% in size
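Here the drug-naive KB-3-1 line serves as comparator for MDR sub-line selectivity; cells received compound titrations, 72 h at 37 °C, then CellTiter-Glo readout.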
SW480 rereplic: inducers of DNA re-replication in SW480 colon cancer cells; SW480 DNA re-replication, Hoechst DNA content imaging, 48 h; Potency, µM (titrated, usually from 46.1 µM), inactives show at the highest dose re-replication activation, hits mostly activators; actives 1.8% (n = 340,000); AID 624297; further: % of control where 0% means no effect; nearly all actives have a fitted effect of over 55% in size
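First, 250 cells per well were seeded. Next, compound or vehicle (23 nL) was pinned in, plates sat 48 hr at 37 C. Finally Hoechst was added for 40 min before fluorescence scanning.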
MCF10A rerep: inducers of DNA re-replication in MCF 10A breast cells; actives 2.9% (n = 350,000); Potency, µM (top dose mostly 46.1 µM), for the others: at the highest dose activity, positive = re-replication, actives largely listed as activators; MCF 10A DNA re-replication, Hoechst nuclear intensity, 48 h; further: % of control where 0% means no effect; nearly all actives have a fitted effect of over 50% in size
PINK1 expr mod: modulators of PINK1 expression; actives 0.2% (n = 410,000); AID 624263; PINK1 immunofluorescence, high-content cytometry, 24 h; Potency, µM (doses to about 76.6 µM), without a hit: at the top dose activation (PINK1 increase), hits mostly activators; active means well fitted activation curve with a large enough effect; inconclusive means small, poorly fitted or top-dose-only effect; cell line not stated here; further: % of control where 0% means no effect; nearly all actives have a fitted effect of over 65% in size
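A stable cell line was treated with compounds at 5 concentrations for 24 hours, with CCCP as control. PINK1 levels and mitochondrial localization were measured by immunofluorescence with mitochondrial, cell and nuclear markers after fixation, read by laser-scanning cytometry.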
TSG101-PTAP inh: blocks PTAP/TSG101 interaction to inhibit HIV-1 budding. AID 493005. Potency, µM (doses to about 115 µM), for the others: top-dose activity change, negative = inhibition, actives largely listed as inhibitors. Fluorescence polarization, FITC-PTAP peptide / Tsg101 binding. 340,000 tested, under 10 active. Q99816; active means well fitted inhibition curve with a large enough effect in the main read-out, with a control signal flat, not every such curve was filed as active; inconclusive means small, poorly fitted or top-dose-only effect, or effect the other way, or a change in a side signal; inactive means no such curve, though single readings can be large or run the other way; further: % of control where 0% means no effect
Target sequence (Q99816 whole entry, looked up): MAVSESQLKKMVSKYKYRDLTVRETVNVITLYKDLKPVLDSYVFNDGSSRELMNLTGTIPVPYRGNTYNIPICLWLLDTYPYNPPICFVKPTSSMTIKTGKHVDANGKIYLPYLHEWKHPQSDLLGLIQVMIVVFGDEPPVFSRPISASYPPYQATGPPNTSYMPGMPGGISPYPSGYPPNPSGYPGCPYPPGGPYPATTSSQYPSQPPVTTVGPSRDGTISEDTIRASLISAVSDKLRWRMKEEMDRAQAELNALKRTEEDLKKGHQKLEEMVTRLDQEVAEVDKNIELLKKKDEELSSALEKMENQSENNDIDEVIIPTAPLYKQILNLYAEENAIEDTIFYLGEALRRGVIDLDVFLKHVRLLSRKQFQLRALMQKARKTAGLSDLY
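FP read-out: FITC-PTAP peptide, 50 nM final, binding Tsg101 binding domain, 10 uM final; 20 min, r.t.; 10 mM HEPES pH 7.5, 0.15 M NaCl, 0.01% Tween 20, 3 mM EDTA, 0.1 mM TCEP.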
KB-V1 MDR tox: KB-V1 MDR subline cytotoxicity | Potency, µM (doses to about 46.1 µM), most hits filed as cytotoxic | KB-V1 MDR cells viability, CellTiter-Glo, 72 h | actives 3.4% (n = 400,000); further: on the % scale 0 is the no-effect control and ±100 the full control effect; nearly all actives have a fitted effect of over 60% in size
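Readout: CellTiter-Glo luminescence, 10 min after addition. Cells: KB-V1 MDR subline, 72 h at 37 degrees C with compound. Analysis: corrected, normalized data fitted to concentration-effect curves.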
* marks the source's active call; other numbers are inactive results; i = inactive; ? = inconclusive; . = no result given; [ ] = another dose, or the depositor's remark. Unless noted, the call rests on the fitted dose curve; in most records, active means well fitted curve in the direction sought with a large enough effect; inconclusive means small, poorly fitted or top-dose-only effect, or another doubt; inactive means no such curve, though single readings can be large; an effect the other way counts as inactive or inconclusive. Potency means the concentration at half of the fitted maximal effect.

SMILES	KB-3-1 cytotox	SW480 rereplic	MCF10A rerep	PINK1 expr mod	TSG101-PTAP inh	KB-V1 MDR tox
O=C(COc1ccc(F)cc1)Nc1ccccc1C(=O)OCc1cc(=O)n2nc(C3CC3)sc2n1	i	.	.	0%	.	i
COc1cc(C=C(c2nc3ccccc3s2)c2nc3ccccc3s2)ccc1O	i	?	21µM*	-1%	-3%	i
Fc1ccc(Nc2nc(N3CCOCC3)c3ccccc3n2)cc1	?	4%	?	6%	-2%	16µM*
O=[N+]([O-])c1ccc(N/N=C\c2ccccc2OCc2ccccc2)cc1	i	?	?	9%	6%	i
Clc1cccc(-c2noc3ncnc(NC4CCCCC4)c23)c1	i	.	.	0%	.	i
COc1cccc(OC)c1OCc1cc(C2C3CCCC=C3C(C#N)=C(N)C2(C#N)C#N)c(C)cc1C (stereo not given)	?	18µM*	13µM*	4%	-1%	i
Cc1ccc(NS(=O)(=O)c2cc(NC(=O)c3cc4c(s3)CCCC4)ccc2C)c(C)c1	i	-5%	11%	-2%	-2%	3.7µM*
COc1ccccc1NS(=O)(=O)c1cc(NC(=O)Nc2ccc(Cl)cc2Cl)ccc1N1CCCCC1	?	-8%	3%	-2%	-1%	10µM*
O=c1cc(CN2CCN(C/C=C/c3ccccc3)CC2)c2cc(O)c(-c3ccccc3)cc2o1	?	18µM*	13%	?	0%	i
COc1cccc(CNc2cc(CSc3ccc(Cl)cc3)nc(C)n2)c1	?	0%	3%	20%	-8%	i
CCC(=O)NNc1ncnc2c1cnn2-c1ccc(C)c(Cl)c1	i	.	.	5%	.	i
COC(=O)C1=C(C)NC(C)=C(C(=O)OCCN(C)Cc2ccccc2)C1c1cccc([N+](=O)[O-])c1 (stereo not given)	i	?	?	6%	-5%	18µM*
Cc1sc(NC(=O)/C=C/C(=O)O)c(C(N)=O)c1-c1ccc(C(C)(C)C)cc1	i	?	21µM*	2%	-10%	i
ON=C1c2cc(OCCN3CCCCC3)ccc2-c2ccc(OCCN3CCCCC3)cc21	?	1%[9.22 µM]	1%	-2%	-3%	?
CCOC(=O)C(=CNc1ccc(-c2ccco2)c(Cl)c1)C(=O)OCC	i	18%	21µM*	-1%	-9%	i
COc1cccc2sc(N(CCN(C)C)C(=O)/C=C/c3cccs3)nc12	i	18%	?	-1%	0%	i
COc1ccc(NC(=O)Cn2nnc(-c3ccccc3NC(=O)c3ccco3)n2)cc1	4.1µM*	?	10µM*	5%	-3%	?
CC(C)CC1C(=O)N(Cc2cn(CCC3OCCO3)nn2)CCS(=O)(=O)N1Cc1ccc(-c2ccccc2)cc1 (stereo not given)	?	.	.	-1%	.	15µM*
CCOCCCNC(=O)NC(C)c1c(-n2cccc2)sc2c1CCN(CC)C2 (stereo not given)	.	.	.	0%	.	.
Cc1ccc(S(=O)(=O)NCC(c2ccco2)S(=O)(=O)c2ccccc2)cc1 (stereo not given)	i	6%	?	1%	-4%	i
CCOC(=O)c1ccc(NC(=O)Cn2nc(C)c3nn(-c4ccc(Cl)cc4)c(C)c3c2=O)cc1	.	.	.	2%	.	.
COc1ccc(C2CC(=O)N3C(=C2C#N)SCC3(O)c2ccccc2)cc1 (stereo not given)	i	-2%	21%	3%[38.3 µM]	-5%	21µM*
CCOC(=O)c1ccccc1NC(=O)CSc1ccc(-c2sc(-c3ccccc3)nc2C)nn1	i	.	.	0%	.	i
COc1ccc2c(CNCCc3ccc(SC)cc3)c(C(=O)O)n(Cc3ccc(F)cc3)c2c1	?	.	.	1%	.	i
CCOc1ccccc1NC(=O)c1cccc(NC(=O)c2ccco2)c1	2.6µM*	7.3µM*	6.5µM*	14%	-2%	?
SMILES	KB-3-1 cytotox	SW480 rereplic	MCF10A rerep	PINK1 expr mod	TSG101-PTAP inh	KB-V1 MDR tox
Cc1ccc(-c2csc3nc(SCC(N)=O)n(Cc4ccccc4)c(=O)c23)cc1	i	.	?	0%	-5%	21µM*
Cc1cccc(N2CCN(Cc3cn(C)nc3-c3ccccc3F)CC2)n1	5.8µM*	3.3µM*	7.3µM*	0%	-3%	?
COc1cc2c(NC3CCN(C)CC3)nc(N3CCCN(C)CC3)nc2cc1OCCCN1CCOCC1	?	.	.	-1%	.	i
COc1cc2nc(Cl)nc(N3CCOCC3)c2cc1OC	i	-8%	6%	1%	1%	?
CCCNS(=O)(=O)c1cccc(C(=O)OCc2cc(=O)oc3cc(OC)ccc23)c1	i	?	7.3µM*	4%	-4%	i
Cc1c(C(=O)N2CCCCCC2)c(S(=O)(=O)Nc2ccc(OC(F)(F)F)cc2)c(C)n1C	i	.	.	-2%	.	i
CCN(CC)c1ccc(/C=C/c2ccnc3ccccc23)cc1	?	.	.	10%	.	i
NNC(=O)CSc1cccc2cccnc12	i	-150%	-42%	5%	-1%	i
Oc1ccccc1C(Nc1nccs1)c1ccc2cccnc2c1O (stereo not given)	2.3µM*	-4%	?	8%	2%	12µM*
CCOc1ccc(-n2nnnc2SCC(=O)c2ccccc2)cc1	?	?	4.1µM*	11%	-3%	?
CCOc1cc(C(=O)Nc2cccc3cccnc23)cc(OCC)c1OCC	i	.	.	2%	.	i
CC(C)(C)c1cc[n+](C2=C([O-])c3ccccc3C(=O)/C2=N\S(=O)(=O)c2cccs2)cc1	16µM*	?	?	-3%	-1%	i
CCc1ccccc1NC(=O)c1ccc(CN2C(=O)CCn3nc(C)cc32)cc1	i	.	.	2%	.	i
Brc1cccc[n+]1Cc1ccccc1C[n+]1ccccc1Br	i	.	.	0%	.	i
Cc1ccnc(NC(=O)c2ccccc2NC(=O)c2ccccc2)c1	i	-1%	-2%	3%	-2%	i
Cc1cc(C)c2sc(N(CCCN(C)C)C(=O)c3ccc(S(=O)(=O)N(C)Cc4ccccc4)cc3)nc2c1	?	?	?	-10%	-2%	21µM*
CCOc1ccccc1N1CCN(C(=O)Cc2ccc(S(=O)(=O)N3CCOCC3)s2)CC1	i	?	2%	-1%	1%	23µM*
CN(CC(=O)Nc1ccccc1C(=O)N1CCCC1)S(=O)(=O)c1ccc(Cl)cc1	i	-2%	-1%	7%[38.3 µM]	1%	7.3µM*
CC1CCCCN1C(=O)C1CCN(c2nc(-c3ccccc3)nc3c2CCC3)CC1 (stereo not given)	21µM*	0%	?	6%	-4%	i
Fc1ccc(C(c2nnnn2C2CCCC2)N2CCN(Cc3ccccc3)CC2)cc1 (stereo not given)	i	-2%	1%	2%	-3%	3.7µM*

Assay outcomes (PubChem BioAssay)
